# Shown are actives, neighbours in structure and some others; about 6.7% of the full set was active somewhere.
# Pf Dd2 growth – P. falciparum Dd2 growth inhibitors, primary screen, SYBR Green fluorescence, single dose replicates. 94,000 tested, 2.3% active. 72 h; hits give low values. activity change, % at 10 µM; in the data active = activity change below about -80%; inconclusive = no clear call, values can overlap the other calls
# C diff growth – C. difficile growth inhibitors, primary screen, HTS. Clostridium difficile clinical isolate growth, OD600, 24 h; hits give low values. 86,000 tested, 0.25% active. growth activity, negative = inhibition, % at 16 µg/mL (by protocol);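 active = mean growth activity at or below -80% and every replicate also at or below -80%; inconclusive = mean at or below -80% but some replicate above -80%; inactive = mean growth activity above -80%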
# T cruzi growth-1 – T. cruzi intracellular proliferation inhibitors, primary screen, cell-based, beta-gal Tulahuen parasites, NIH3T3 host, luminescence; T. cruzi beta-gal in NIH3T3, GalScreen luminescence, 90 h; inhibition, % at 8.34 µM; 77,000 tested, 5.9% active; AID 624255, 2012;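 active = mean inhibition above about 93%, with at least 55% of replicates each passing it, limit read from the data, passing the limit was not always enough; inconclusive = only one of those two conditions holds; inactive = neither condition holds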
# T cruzi growth-2 – T. cruzi intracellular proliferation inhibitors, confirmation, cell-based, NIH3T3 host, beta-gal parasite, luminescence, cherry-pick; shares compounds with T cruzi growth-1; T. cruzi beta-gal in NIH3T3, GalScreen luminescence, 90 h; inhibition, % at 8.35 µM; 5,600 tested, 72% active;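 active = mean replicate inhibition above about 95% and at least 55% of replicates individually reaching it, limit read from the data; inconclusive = only one of the two criteria is met; inactive = neither criterion is met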
# T cruzi growth-3 – inhibitors of intracellular T. cruzi replication, confirmation, NIH3T3 host cells, beta-gal parasites, cherry-pick, set 2 | shares compounds with T cruzi growth-1 | T. cruzi beta-gal in NIH3T3, GalScreen luminescence, 90 h | inhibition, % at 2.09 µM | 5,600 tested, 21% active;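 active = mean inhibition above about 95%, with at least 55% of replicates also reaching it, limit read from the data; inconclusive = meets just one of the two conditions; inactive = meets neither condition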
# 3T3 cytotox – cytotoxicity in mouse NIH/3T3 fibroblasts, confirmation, cytotoxicity control for T. cruzi proliferation inhibitor project, cell-based, cherry-pick, single point; shares compounds with T cruzi growth-1; NIH/3T3 viability, CellTiter-Glo ATP luminescence, 90 h; cytotoxicity (signal decrease), % at 8.35 µM; 5,600 tested, 14% active; AID 651742, 2012;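 active = mean signal decrease across replicates above about 35% based on untreated-well scatter, with enough replicates individually passing, limit read from the data; inconclusive = no rule stated though some were filed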
# NIH3T3 tox 2 – NIH/3T3 fibroblast cytotoxicity, confirmation, cytotoxicity control, cell-based, cherry-pick, single point, set 2. AID 651744, 2012. shares compounds with T cruzi growth-1. 5,600 tested, 56% active. inhibition, % at 24.9 µM. NIH/3T3 viability, CellTiter-Glo ATP luminescence, 90 h;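 active = mean loss of cell viability signal at or above a set limit, and enough replicates individually reaching it; inconclusive = meets only the mean limit or only the replicate share; inactive = meets neither condition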
# A number is an active result; . = inactive; ? = inconclusive; / = no result given.
SMILES,Pf Dd2 growth,C diff growth,T cruzi growth-1,T cruzi growth-2,T cruzi growth-3,3T3 cytotox,NIH3T3 tox 2
O=S(=O)(c1cccs1)N1CCCCN2[C@H](CO)[C@H](c3ccc(C4=CCCC4)cc3)[C@H]2C1,.,.,.,/,/,/,/
CNC[C@H]1Oc2c(NC(=O)NC3CCCCC3)cccc2C(=O)N([C@H](C)CO)C[C@H]1C,.,.,.,/,/,/,/
C[C@H]1CN([C@@H](C)CO)C(=O)c2cc(NC(=O)Nc3ccc(F)cc3)ccc2O[C@@H]1CN(C)Cc1ccc(Oc2ccccc2)cc1,.,.,.,/,/,/,/
O=C(Nc1ccc(F)cc1)N1CCCCN2[C@H](C1)[C@@H](c1ccc(C#CC3CC3)cc1)[C@@H]2CO,.,.,99,101,104,.,105
Cc1cc(C(=O)Nc2cccc3c2O[C@@H](CN(C)Cc2ccc(C(=O)O)cc2)[C@@H](C)CN([C@@H](C)CO)C3=O)n(C)n1,.,.,/,/,/,/,/
CCCNC(=O)N(C)C[C@@H]1Oc2ncc(C#Cc3ccccc3F)cc2C(=O)N([C@H](C)CO)C[C@H]1C,.,.,107.1,97.5,.,.,42.6
CCN1[C@H](C(=O)OC)[C@@H](CO)[C@@H]2Cn3c(ccc(C4=CCCCC4)c3=O)[C@@H]21,.,.,102.6,.,.,.,.
O=C1CCCn2cc(nn2)COC[C@@H](Cc2ccccc2)N1,/,.,/,/,/,/,/
C[C@@H]1CN([C@@H](C)CO)C(=O)c2cc(N(C)C)ccc2O[C@@H](C)CCCCO[C@H]1CN(C)S(C)(=O)=O,.,.,.,/,/,/,/
C[C@@H]1CCCCO[C@H](CN(C)Cc2ccc(C(F)(F)F)cc2)[C@@H](C)CN([C@H](C)CO)C(=O)c2cc(NC(=O)Nc3ccccc3)ccc2O1,.,.,96,98,111,.,.
C[C@H]1CN([C@@H](C)CO)C(=O)Cc2cc(NC(=O)C3CC3)ccc2O[C@@H]1CN(C)S(=O)(=O)c1ccc(F)cc1,.,.,.,/,/,/,/
O=C(NCC[C@@H]1CC[C@H](NC(=O)c2ccncc2)[C@H](CO)O1)Nc1ccc(Cl)cc1,.,.,101,97,.,.,.
CCCNC(=O)[C@H]1N[C@H]2c3ccc(C4=CCCCC4)c(=O)n3C[C@H]2[C@@H]1CO,.,.,.,/,/,/,/
COc1ccc(NC(=O)N[C@@H]2C=C[C@@H](CC(=O)NC3CCC3)O[C@H]2CO)cc1,.,.,/,/,/,/,/
O=C(C[C@H]1CC[C@H]2[C@@H](COC[C@@H](O)CN2C(=O)c2ccncc2)O1)NC1Cc2ccccc2C1,.,.,.,/,/,/,/
C[C@H](CO)N1C[C@H](C)[C@H](CN(C)Cc2ccc(C(F)(F)F)cc2)OCCCC[C@H](C)Oc2ccc(NC(=O)Nc3ccc4c(c3)OCO4)cc2C1=O,.,/,.,/,/,/,/
COc1ccc(NC(=O)Nc2ccc3c(c2)C(=O)N([C@H](C)CO)C[C@H](C)[C@@H](CN(C)C(=O)NC2CCCCC2)OCCCC[C@H](C)O3)cc1,.,.,.,/,/,/,/
CC(C)NC(=O)N[C@H]1CC[C@H](CCNS(=O)(=O)c2ccc(F)cc2)O[C@@H]1CO,.,.,/,/,/,/,/
C[C@@H]1CN([C@@H](C)CO)C(=O)Cc2cc(NC(=O)CCCCCC(=O)Nc3ccccc3N)ccc2O[C@@H]1CN(C)Cc1ccc(Cl)c(Cl)c1,.,.,.,/,/,/,/
C/C=C/c1cnc2c(c1)C(=O)N([C@H](C)CO)C[C@@H](C)[C@@H](CN(C)C(=O)c1ccc3c(c1)OCO3)O2,.,.,.,/,/,/,/
CCCN(C)C[C@@H]1OCCCC[C@H](C)Oc2ccc(NS(C)(=O)=O)cc2C(=O)N([C@@H](C)CO)C[C@H]1C,.,.,?,.,.,.,.
C[C@@H]1CN([C@H](C)CO)S(=O)(=O)c2ccc(C#C[C@@H](C)O)cc2O[C@H]1CN(C)Cc1ccncc1,.,.,104,95,.,.,.
O=C(NCc1ccccc1F)[C@@H]1[C@@H](CO)[C@@H]2Cn3c(cccc3=O)[C@@H]2N1C(=O)CC1CC1,.,.,.,/,/,/,/
O=C(C1CC1)N1CCCCN2[C@@H](CO)[C@H](c3ccc(C#CC4CCCC4)cc3)[C@@H]2C1,.,.,.,/,/,/,/
CC(C)NC(=O)N(C)C[C@@H]1Oc2cc(-c3ccncc3)ccc2S(=O)(=O)N([C@H](C)CO)C[C@@H]1C,.,.,?,.,.,.,.
SMILES,Pf Dd2 growth,C diff growth,T cruzi growth-1,T cruzi growth-2,T cruzi growth-3,3T3 cytotox,NIH3T3 tox 2
COc1ccc(S(=O)(=O)N2CCCCN3[C@H](C2)[C@H](c2ccc(C#CC4CC4)cc2)[C@@H]3CO)cc1,.,.,124,106,.,.,.
COc1ccccc1-c1ccc([C@H]2[C@@H](C#N)N(C(=O)C3CCC3)[C@@H]2CO)cc1,.,.,.,/,/,/,/
CC(=O)N1[C@@H]2c3ccc(C4=CCCCC4)c(=O)n3C[C@H]1[C@H](CO)[C@H]2C(=O)NC1CCC1,.,.,.,/,/,/,/
N#C[C@H]1[C@H](c2ccccc2)[C@H](CO)N1S(=O)(=O)c1ccc(-c2ccccc2)cc1,.,.,.,/,/,/,/
C[C@@H](O)C#Cc1ccc([C@H]2[C@@H](CO)N3CCCCN(C(=O)Nc4ccccc4)C[C@H]23)cc1,.,.,.,/,/,/,/
COc1ccc(S(=O)(=O)N(C)C[C@H]2Oc3ccc(NC(=O)Cc4cn(C)c5ccccc45)cc3C(=O)N([C@@H](C)CO)C[C@H]2C)cc1,.,.,98.8,108.2,.,.,61.4
Cc1ccc(S(=O)(=O)Nc2ccc3c(c2)C(=O)N([C@@H](C)CO)C[C@H](C)[C@@H](CN(C)C(=O)Nc2ccc(F)cc2)OCCCC[C@@H](C)O3)cc1,-82,/,98,107,.,.,.
COc1ccc(S(=O)(=O)N2CCCCN3[C@H](CO)[C@@H](c4ccc(C#CC(C)C)cc4)[C@@H]3C2)cc1,.,.,96,101,.,.,.
COc1ccc(-c2ccc([C@H]3[C@@H](C#N)N(C(=O)C4CC4)[C@@H]3CO)cc2)cc1,.,.,106,.,.,.,37
CCCC#Cc1cnc2c(c1)C(=O)N([C@H](C)CO)C[C@@H](C)[C@@H](CN(C)C(=O)Nc1cc(F)ccc1F)O2,.,.,.,/,/,/,/
Cc1noc(C)c1S(=O)(=O)Nc1cccc2c1O[C@H](CN(C)Cc1ccc(C(=O)Nc3ccccc3N)cc1)[C@H](C)CN([C@@H](C)CO)C2=O,.,/,?,101,.,.,36
CC(C)C#Cc1ccc([C@H]2[C@H](CO)N3CCCCN(C(=O)Nc4ccccc4)C[C@@H]23)cc1,.,.,.,/,/,/,/
O=C(c1ccc(F)cc1)N1CCCCN2[C@H](C1)[C@H](c1ccc(-c3ccc(F)cc3)cc1)[C@@H]2CO,.,.,.,/,/,/,/

# Screening data as filed in PubChem BioAssay.
